{"source": "paper PMC11995724", "about": "“Antibiotic target discovery by integrated phenotypic and activity-based profiling of electrophilic fragments” (Cell chemical biology, 2025)", "note": "The campaign covered roughly 3,200 compounds. About 110 (3.4%) showed an effect of 50% or more. The full list was thinned out, with strong results kept by preference."}
{"test_system": "T1, V. cholerae SAD30", "T1 construct": "SAD30", "parameters": "species or system S. aureus MSSA476 (TSB) or V. cholerae SAD30 (LB); 384-well bacterial growth screen at 25 uM, OD600 relative to DMSO control", "settings": "relative growth, OD600, LB; 25 µM; inhibitor", "units": {"% of control remaining": "%"}}
{"smiles": "O=C(CCl)Nc1cc(C(F)(F)F)ccc1Cl", "note": "[4-J04, 2-chloro-N-[2-chloro-5-(trifluoromethyl)phenyl]acetamide]", "% of control remaining": 111.106}
{"smiles": "CN(C)S(=O)(=O)c1cccc(NC(=O)CCl)c1", "note": "[4-J08, 2-chloro-N-[3-(dimethylsulfamoyl)phenyl]acetamide]", "% of control remaining": 94.3714}
{"smiles": "O=C(CCl)NCCCc1ccccc1", "note": "[4-N04, 2-chloro-N-(3-phenylpropyl)acetamide]", "% of control remaining": 112.487}
{"smiles": "CCCn1c(C)cc(C=C(C#N)C(=O)N2CCC2)c1C", "note": "[8-L08, 2-(azetidine-1-carbonyl)-3-(2,5-dimethyl-1-propyl-1H-pyrrol-3-yl)prop-2-enenitrile]", "% of control remaining": 60.707}
{"smiles": "O=C1C=CC(=O)N1c1ccc(OC(F)(F)F)cc1", "note": "[10-J19, 1-[4-(trifluoromethoxy)phenyl]-2,5-dihydro-1H-pyrrole-2,5-dione]", "% of control remaining": 30.0799}
{"smiles": "NC(=O)Nc1ccc(C(=O)CCl)cc1", "note": "[10-J07, [4-(2-chloroacetyl)phenyl]urea]", "% of control remaining": 65.4588}
{"smiles": "O=C1C=CC(=O)N1c1ccccc1Sc1ccc(Cl)cc1", "note": "[10-A03, 1-{2-[(4-chlorophenyl)sulfanyl]phenyl}-2,5-dihydro-1H-pyrrole-2,5-dione]", "% of control remaining": 28.6772}
{"smiles": "C=CC(=O)NC1CC(C)Cc2cc(OC)ccc21", "note": "(centres unmarked) [3-L17, N-(6-methoxy-3-methyl-1,2,3,4-tetrahydronaphthalen-1-yl)prop-2-enamide]", "% of control remaining": 87.3259}
{"smiles": "CCn1nc(C)c(CNC(=O)CCl)c1C", "note": "[7-P10, 2-chloro-N-[(1-ethyl-3,5-dimethyl-1H-pyrazol-4-yl)methyl]acetamide]", "% of control remaining": 85.1148}
{"smiles": "Cc1ccc(C(=O)C(C)Cl)cc1C", "note": "(centres unmarked) [10-B20, 2-chloro-1-(3,4-dimethylphenyl)propan-1-one]", "% of control remaining": 99.2792}
{"smiles": "C=CC(=O)Nc1cc(NC(=O)C2(OC)CCOC2)ccc1F", "note": "(centres unmarked) [3-D05, N-[4-fluoro-3-(prop-2-enamido)phenyl]-3-methoxyoxolane-3-carboxamide]", "% of control remaining": 99.5001}
{"smiles": "CC(Cl)C(=O)NC(C)(C)c1ccc(F)cc1F", "note": "(centres unmarked) [6-E21, 2-chloro-N-[2-(2,4-difluorophenyl)propan-2-yl]propanamide]", "% of control remaining": 92.9756}
{"smiles": "CSc1cccc(-n2c(C)cc(C(=O)CCl)c2C)c1", "note": "[10-J16, 2-chloro-1-{2,5-dimethyl-1-[3-(methylsulfanyl)phenyl]-1H-pyrrol-3-yl}ethan-1-one]", "% of control remaining": 105.825}
{"smiles": "C[C@H]1CN(C(=O)CCl)CCN1C(=O)c1cscn1", "note": "[5-L05, 2-chloro-1-[(3S)-3-methyl-4-(1,3-thiazole-4-carbonyl)piperazin-1-yl]ethan-1-one]", "% of control remaining": 86.0775}
{"smiles": "CCc1ccccc1NC(=O)CN(C)C(=O)CCl", "note": "[6-L06, 2-chloro-N-{[(2-ethylphenyl)carbamoyl]methyl}-N-methylacetamide]", "% of control remaining": 89.1838}
{"smiles": "N#CC(=Cc1c(F)cccc1F)C(=O)Nc1ccccc1F", "note": "[9-J12, 2-cyano-3-(2,6-difluorophenyl)-N-(2-fluorophenyl)prop-2-enamide]", "% of control remaining": 94.2896}
{"smiles": "C=CC(=O)N[C@H]1CCO[C@@H]1c1ccnn1C(C)C", "note": "(racemic) [3-K05, rac-N-[(2R,3R)-2-[1-(propan-2-yl)-1H-pyrazol-5-yl]oxolan-3-yl]prop-2-enamide]", "% of control remaining": 98.7943}
{"smiles": "CC(C)NC(=O)C(C#N)=Cc1ccccc1", "note": "[8-L05, 2-cyano-3-phenyl-N-(propan-2-yl)prop-2-enamide]", "% of control remaining": 76.8865}
{"smiles": "N#CC(=Cc1ccc(OC(F)F)cc1)C(=O)N1CCCC1", "note": "[8-L22, 3-[4-(difluoromethoxy)phenyl]-2-(pyrrolidine-1-carbonyl)prop-2-enenitrile]", "% of control remaining": 77.0224}
{"smiles": "CC(NC(=O)CCl)c1ccc2c(c1)CCCC2", "note": "(centres unmarked) [4-B03, 2-chloro-N-[1-(5,6,7,8-tetrahydronaphthalen-2-yl)ethyl]acetamide]", "% of control remaining": 113.867}
{"smiles": "C=CC(=O)N(CC)CC(=O)N1CC(C)(C)C1c1nccn1C", "note": "(centres unmarked) [2-J16, N-{2-[3,3-dimethyl-2-(1-methyl-1H-imidazol-2-yl)azetidin-1-yl]-2-oxoethyl}-N-ethylprop-2-enamide]", "% of control remaining": 90.3503}
{"smiles": "C=CC(=O)N(CCO)c1ccc(C(=O)O)cc1", "note": "[1-M10, 4-[N-(2-hydroxyethyl)prop-2-enamido]benzoic acid]", "% of control remaining": 88.6398}
{"smiles": "C=CC(=O)N1CCC(C(=O)Nc2ccccc2NS(C)(=O)=O)CC1", "note": "[3-C06, N-(2-methanesulfonamidophenyl)-1-(prop-2-enoyl)piperidine-4-carboxamide]", "% of control remaining": 107.793}
{"smiles": "O=C1C=CC(=O)N1c1cc([N+](=O)[O-])ccc1Cl", "note": "[10-H15, 1-(2-chloro-5-nitrophenyl)-2,5-dihydro-1H-pyrrole-2,5-dione]", "% of control remaining": 28.2096}
{"smiles": "N#CC(=Cc1ccc([N+](=O)[O-])o1)C(=O)NCc1ccco1", "note": "[8-I17, 2-cyano-N-[(furan-2-yl)methyl]-3-(5-nitrofuran-2-yl)prop-2-enamide]", "% of control remaining": -0.06798}
{"smiles": "CCc1cccc2c(C(=O)CCl)c[nH]c12", "note": "[10-C12, 2-chloro-1-(7-ethyl-1H-indol-3-yl)ethan-1-one]", "% of control remaining": 24.3133}
{"smiles": "COc1ccc(NC(=O)c2ccccc2NC(=O)CCl)cc1", "note": "[4-L05, 2-(2-chloroacetamido)-N-(4-methoxyphenyl)benzamide]", "% of control remaining": 109.209}
{"smiles": "O=C(CCl)N(Cc1nc(C2CCCCCC2)no1)C1CC1", "note": "[7-B16, 2-chloro-N-[(3-cycloheptyl-1,2,4-oxadiazol-5-yl)methyl]-N-cyclopropylacetamide]", "% of control remaining": 80.2247}
{"smiles": "COc1cccc(NC(=O)C(C)Cl)c1", "note": "(centres unmarked) [6-I03, 2-chloro-N-(3-methoxyphenyl)propanamide]", "% of control remaining": 100.863}
{"smiles": "CCc1ccc(NC(=O)C(C#N)=Cc2cccnc2)cc1", "note": "[8-G04, 2-cyano-N-(4-ethylphenyl)-3-(pyridin-3-yl)prop-2-enamide]", "% of control remaining": 83.8205}
{"smiles": "CC(Cl)C(=O)N1CCN(CCOc2ccc3c(c2)CCC3)CC1", "note": "(stereo not drawn) [6-H17, 2-chloro-1-{4-[2-(2,3-dihydro-1H-inden-5-yloxy)ethyl]piperazin-1-yl}propan-1-one]", "% of control remaining": 64.6128}
{"smiles": "CSc1ccc(C(=O)CCl)cc1", "note": "[10-E07, 2-chloro-1-[4-(methylsulfanyl)phenyl]ethan-1-one]", "% of control remaining": 0}
{"smiles": "COCc1ncc2c(n1)CC1CCC2N1C(=O)C(C)Cl", "note": "(centres unmarked) [7-M20, 2-chloro-1-[5-(methoxymethyl)-4,6,12-triazatricyclo[7.2.1.0,2,7]dodeca-2,4,6-trien-12-yl]propan-1-one]", "% of control remaining": 81.4142}
{"smiles": "Cc1ccc2sc(N(Cc3ccccc3)C(=O)CCl)nc2c1C", "note": "[4-K06, N-benzyl-2-chloro-N-(4,5-dimethyl-1,3-benzothiazol-2-yl)acetamide]", "% of control remaining": 100.927}
{"smiles": "Cc1cc(C(=O)CCl)c(C)n1-c1ccc(Cl)c(Cl)c1", "note": "[10-D18, 2-chloro-1-[1-(3,4-dichlorophenyl)-2,5-dimethyl-1H-pyrrol-3-yl]ethan-1-one]", "% of control remaining": 108.475}
{"smiles": "COc1ccc(NC(=O)CCl)c([N+](=O)[O-])c1", "note": "[4-I21, 2-chloro-N-(4-methoxy-2-nitrophenyl)acetamide]", "% of control remaining": 107.311}
{"smiles": "N#Cc1cc([N+](=O)[O-])ccc1NC(=O)CCl", "note": "[4-O09, 2-chloro-N-(2-cyano-4-nitrophenyl)acetamide]", "% of control remaining": 91.611}
{"smiles": "CN(C)CCN1C(=O)C=CC1=O", "note": "[10-G11, 1-[2-(dimethylamino)ethyl]-2,5-dihydro-1H-pyrrole-2,5-dione]", "% of control remaining": 99.9026}
{"smiles": "O=C(CCl)c1ccc(NC(=O)c2ccccc2)cc1", "note": "[10-B06, N-[4-(2-chloroacetyl)phenyl]benzamide]", "% of control remaining": 21.5079}
{"smiles": "CC1Cc2cc(C(=O)CCl)ccc2N1S(C)(=O)=O", "note": "(centres unmarked) [10-A04, 2-chloro-1-(1-methanesulfonyl-2-methyl-2,3-dihydro-1H-indol-5-yl)ethan-1-one]", "% of control remaining": 89.6162}
{"smiles": "Cc1cc(C(=O)CCl)c(C)n1-c1cc(Cl)cc(Cl)c1", "note": "[10-I04, 2-chloro-1-[1-(3,5-dichlorophenyl)-2,5-dimethyl-1H-pyrrol-3-yl]ethan-1-one]", "% of control remaining": 87.746}
{"smiles": "O=C(CCl)NCCc1ccc(Cl)cc1Cl", "note": "[6-M16, 2-chloro-N-[2-(2,4-dichlorophenyl)ethyl]acetamide]", "% of control remaining": 96.0091}
{"smiles": "Cc1ccccc1N1C(=O)CSC1=C(C#N)C(=O)N1CCCCC1", "note": "[8-B12, 2-[3-(2-methylphenyl)-4-oxo-1,3-thiazolidin-2-ylidene]-3-oxo-3-(piperidin-1-yl)propanenitrile]", "% of control remaining": 78.1101}
{"smiles": "CC(Cl)C(=O)N[C@H]1C[C@H](C)S(=O)(=O)c2sccc21", "note": "(stereo partly drawn) [6-B22, 2-chloro-N-[(2S,4S)-2-methyl-1,1-dioxo-2H,3H,4H-1lambda6-thieno[2,3-b]thiopyran-4-yl]propanamide]", "% of control remaining": 103.289}
{"smiles": "C=CC(=O)N1CC[C@H](NS(C)(=O)=O)C1", "note": "[2-H21, N-[(3S)-1-(prop-2-enoyl)pyrrolidin-3-yl]methanesulfonamide]", "% of control remaining": 102.239}
{"smiles": "O=CN1CCc2cc(C(=O)CCl)ccc21", "note": "[10-K20, 5-(2-chloroacetyl)-2,3-dihydro-1H-indole-1-carbaldehyde]", "% of control remaining": 27.1186}
{"smiles": "C=CC(=O)NCc1ccno1", "note": "[1-O07, N-[(1,2-oxazol-5-yl)methyl]prop-2-enamide]", "% of control remaining": 86.846}
{"smiles": "CC(Cl)C(=O)NCCc1nc2cc(F)ccc2s1", "note": "(centres unmarked) [7-P11, 2-chloro-N-[2-(5-fluoro-1,3-benzothiazol-2-yl)ethyl]propanamide]", "% of control remaining": 81.4142}
{"smiles": "O=C(CCl)N1CCCCc2ccc([N+](=O)[O-])cc21", "note": "[5-I18, 2-chloro-1-(8-nitro-2,3,4,5-tetrahydro-1H-1-benzazepin-1-yl)ethan-1-one]", "% of control remaining": 94.3154}
{"smiles": "O=C(CCl)NCCS(=O)(=O)N1CCc2ccccc21", "note": "[6-H04, 2-chloro-N-[2-(2,3-dihydro-1H-indole-1-sulfonyl)ethyl]acetamide]", "% of control remaining": 103.138}
